PubChem BioAssay (NCATS)
Values joined by “and” are separate entries in the source; they are usually repeats but may differ in a detail not shown here. Equal entries are not always repeated. Unmarked numbers belong to inactive results. Results filed as inconclusive are left out. Where a call stands in place of a potency, no number is given. Active and inactive are the calls of the source. Unless noted, calls come from the whole dose curve; as a rule, active = well fitted inhibition curve with a large enough effect; inconclusive = small, poorly fitted or top-dose-only effect; inactive = flat fitted curve, though single readings scatter.

Experiments:
[1] = target: Tumor necrosis factor (Homo sapiens) (UniProt P01375); test: qHTS assay to identify small molecules that stimulate Tumor Necrosis Factor-alpha (TNF-alpha) secretion (AID 651757; active = well fitted curve in the direction sought with a large enough effect in the signal ratio; the % refers to the signal ratio)
Method in brief: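 THP-1 cells were exposed to compounds for 17 hrs at 37 C, after which secreted TNF-alpha was measured by homogeneous HTRF (TR-FRET) using cryptate- and XL665-labeled anti-TNF-alpha antibodies, read after 3 hr at room temperature.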

[2] = target: Nuclear receptor subfamily 1 group I member 2 (Rattus norvegicus) (UniProt Q9R1A7); test: qHTS assay for small molecule activators of the rat pregnane X receptor (rPXR) signaling pathway (AID 651751; call rule not given here); conditions: rPXR reporter cells, luciferase (One-Glo), 24 h
[3] = target: Ubiquitin carboxyl-terminal hydrolase 1 (Homo sapiens) (UniProt O94782); test: Inhibitors of USP1/UAF1: Pilot qHTS (AID 504865);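 note: rhodamine fluorescence freed from ubiquitin-rhodamine substrate followed over time; top concentration of the series differs between compounds; nearly all actives have a fitted effect of over 35% in size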
Method in brief: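 USP1/UAF1 complex (1nM) preincubated with compound 15 min at room temperature, then Ub-Rho substrate (150nM final) added. Fluorescence read kinetically at 480/540 nm, 6 reads every 60 seconds. Buffer: 50mM HEPES pH 7.8, 0.5mM EDTA, 0.1 mg/ml BSA, 1mM TCEP, 0.01% Tween-20.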

AS120 = test: qHTS profiling for inhibitors of Plasmodium falciparum proliferation (AID 504749); note: nearly all actives have a fitted effect of over 60% in size; note: potency is the fitted concentration of half-maximal effect; conditions: P. falciparum in erythrocytes, SYBR Green DNA, 72 h; series mostly up to 28.7 µM
Method in brief: (§1)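 Three-day growth assay of blood-stage parasites in erythrocytes (0.3% parasitemia, 2.5% hematocrit) at 37 C, 5% CO2, quantified by SYBR Green DNA staining after overnight detergent lysis.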

C2A = test: as above; conditions: P. falciparum in erythrocytes, SYBR Green DNA, 72 h; series mostly up to 28.7 µM
Method in brief: as §1

CP191 = test: as above; conditions: P. falciparum in erythrocytes, SYBR Green DNA, 72 h; series mostly up to 28.7 µM
Method in brief: as §1

CP237 = test: as above; conditions: P. falciparum in erythrocytes, SYBR Green DNA, 72 h; series mostly up to 28.7 µM
Method in brief: as §1

CP247 = test: as above; conditions: P. falciparum in erythrocytes, SYBR Green DNA, 72 h; series mostly up to 28.7 µM
Method in brief: as §1

CP256 = test: as above; conditions: P. falciparum in erythrocytes, SYBR Green DNA, 72 h; series mostly up to 28.7 µM
Method in brief: as §1

CP260 = test: as above; conditions: P. falciparum in erythrocytes, SYBR Green DNA, 72 h; series mostly up to 28.7 µM
Method in brief: as §1

CP265 = test: as above; conditions: P. falciparum in erythrocytes, SYBR Green DNA, 72 h; series mostly up to 28.7 µM
Method in brief: as §1

CP266 = test: as above; conditions: P. falciparum in erythrocytes, SYBR Green DNA, 72 h; series mostly up to 28.7 µM
Method in brief: as §1

CP335 = test: as above; conditions: P. falciparum in erythrocytes, SYBR Green DNA, 72 h; series mostly up to 28.7 µM
Method in brief: as §1

DFO2036 = test: as above; conditions: P. falciparum in erythrocytes, SYBR Green DNA, 72 h; series mostly up to 28.7 µM
Method in brief: as §1

Dd2 = test: as above; conditions: P. falciparum in erythrocytes, SYBR Green DNA, 72 h; series mostly up to 28.7 µM
Method in brief: as §1

PC15 = test: as above; conditions: P. falciparum in erythrocytes, SYBR Green DNA, 72 h; series mostly up to 28.7 µM
Method in brief: as §1

SC27B = test: as above; conditions: P. falciparum in erythrocytes, SYBR Green DNA, 72 h; series mostly up to 28.7 µM
Method in brief: as §1

CP192 = test: as above; conditions: P. falciparum in erythrocytes, SYBR Green DNA, 72 h; series mostly up to 28.7 µM
Method in brief: as §1

CP269 = test: as above; conditions: P. falciparum in erythrocytes, SYBR Green DNA, 72 h; series mostly up to 28.7 µM
Method in brief: as §1

CP291 = test: as above; conditions: P. falciparum in erythrocytes, SYBR Green DNA, 72 h; series mostly up to 28.7 µM
Method in brief: as §1

Nuclear receptor subfamily 1 group I member 2 (Rattus norvegicus), sequence (Q9R1A7 whole entry, looked up): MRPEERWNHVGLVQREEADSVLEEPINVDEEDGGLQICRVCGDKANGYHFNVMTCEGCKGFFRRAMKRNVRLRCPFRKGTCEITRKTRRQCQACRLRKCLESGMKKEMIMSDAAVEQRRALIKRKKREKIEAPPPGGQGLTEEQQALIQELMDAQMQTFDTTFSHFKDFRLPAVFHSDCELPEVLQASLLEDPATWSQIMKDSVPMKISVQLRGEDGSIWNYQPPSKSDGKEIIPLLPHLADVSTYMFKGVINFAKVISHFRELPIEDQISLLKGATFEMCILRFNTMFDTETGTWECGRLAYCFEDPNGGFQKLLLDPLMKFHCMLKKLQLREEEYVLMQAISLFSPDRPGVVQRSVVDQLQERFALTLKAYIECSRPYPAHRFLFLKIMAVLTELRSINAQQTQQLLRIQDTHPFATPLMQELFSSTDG
Ubiquitin carboxyl-terminal hydrolase 1 (Homo sapiens), sequence (O94782 whole entry, looked up): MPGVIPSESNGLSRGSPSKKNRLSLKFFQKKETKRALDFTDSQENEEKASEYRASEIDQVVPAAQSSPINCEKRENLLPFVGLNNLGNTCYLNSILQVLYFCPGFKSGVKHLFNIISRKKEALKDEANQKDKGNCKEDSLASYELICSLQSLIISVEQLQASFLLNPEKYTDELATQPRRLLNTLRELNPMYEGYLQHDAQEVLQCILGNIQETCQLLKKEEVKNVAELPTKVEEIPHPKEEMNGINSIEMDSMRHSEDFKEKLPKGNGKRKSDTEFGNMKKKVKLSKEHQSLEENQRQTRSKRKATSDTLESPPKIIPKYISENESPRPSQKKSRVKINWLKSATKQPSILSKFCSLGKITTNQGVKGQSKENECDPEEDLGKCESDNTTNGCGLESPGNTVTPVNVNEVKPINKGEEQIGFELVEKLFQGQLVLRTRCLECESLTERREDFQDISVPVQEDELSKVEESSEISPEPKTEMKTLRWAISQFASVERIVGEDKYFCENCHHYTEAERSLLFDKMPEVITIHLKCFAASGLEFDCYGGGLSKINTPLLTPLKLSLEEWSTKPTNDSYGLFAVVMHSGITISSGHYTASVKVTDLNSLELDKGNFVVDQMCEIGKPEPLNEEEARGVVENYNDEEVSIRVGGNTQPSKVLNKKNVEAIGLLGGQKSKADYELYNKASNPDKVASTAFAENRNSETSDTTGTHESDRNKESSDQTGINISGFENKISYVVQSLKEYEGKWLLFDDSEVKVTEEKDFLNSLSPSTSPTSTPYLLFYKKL
Tumor necrosis factor (Homo sapiens), sequence (P01375 whole entry, looked up): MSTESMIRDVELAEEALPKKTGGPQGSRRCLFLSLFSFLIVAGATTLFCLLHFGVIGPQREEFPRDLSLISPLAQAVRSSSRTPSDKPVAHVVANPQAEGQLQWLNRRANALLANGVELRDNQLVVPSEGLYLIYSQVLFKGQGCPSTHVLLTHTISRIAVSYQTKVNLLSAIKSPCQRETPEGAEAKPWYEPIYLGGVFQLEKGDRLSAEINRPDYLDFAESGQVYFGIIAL

COc1c2ccoc2cc2oc(=O)ccc12
outcome [1]: inactive
max response [2]: 2.12%

S=C1NC=NC2N=CNC12 (configuration not stated)
Potency [3]: inactive
Potency (AS120): inactive
Potency (C2A): inactive
Potency (CP191): inactive
Potency (CP237): inactive
Potency (CP247): inactive
Potency (CP256): inactive
Potency (CP260): inactive
Potency (CP265): inactive
Potency (CP266): 10.7 µM (active)
Potency (CP335): inactive
Potency (DFO2036): inactive
Potency (Dd2): inactive
Potency (PC15): inactive
Potency (SC27B): inactive
max response [2]: -8.03%

Cc1ccc(N)c([N+](=O)[O-])c1
outcome [1]: inactive
max response [2]: -2.15% and -2.21%

CC(=O)OC/C=C(\C)CCC=C(C)C
outcome [1]: inactive
max response [2]: 1.82% and -1.93%

CCCCOCCO
outcome [1]: inactive

CN1CC[C@H](CN2c3ccccc3Sc3ccccc32)C1
Potency [3]: inactive
Potency (AS120): 12.6 µM (active)
Potency (C2A): 10 µM (active)
Potency (CP191): 10 µM (active)
Potency (CP192): inactive
Potency (CP237): 6.31 µM (active)
Potency (CP247): 7.94 µM (active)
Potency (CP256): 8.91 µM (active)
Potency (CP260): 11.2 µM (active)
Potency (CP265): 11.2 µM (active)
Potency (CP266): inactive
Potency (CP269): 15.1 µM (active)
Potency (CP291): 15.1 µM (active)
Potency (DFO2036): 12.6 µM (active)
Potency (Dd2): 3.55 µM (active)
Potency (PC15): 11.2 µM (active)
Potency (SC27B): 11.2 µM (active)

CCC(O)OC(O)CC (configuration not stated)
outcome [1]: inactive
max response [2]: -0.225% [middle of 4 runs]

CC1=CC(C)(C)Nc2ccccc21
outcome [1]: inactive

CN(C)CCCCCCN(C)C
Potency [3]: inactive
outcome [1]: inactive
Potency (AS120): inactive
Potency (C2A): inactive
Potency (CP191): inactive
Potency (CP192): inactive
Potency (CP237): inactive
Potency (CP247): inactive
Potency (CP256): inactive
Potency (CP260): inactive
Potency (CP265): inactive
Potency (CP266): inactive
Potency (CP269): inactive
Potency (CP291): inactive
Potency (CP335): inactive
Potency (DFO2036): inactive
Potency (Dd2): inactive
Potency (PC15): inactive
Potency (SC27B): inactive
